This is an account of results in PubChem BioAssay (NCATS).

Results filed as inconclusive are left out. Values without a mark were called inactive. Activity calls are given as the source filed them. Calls follow the shape of the dose curve; as a rule, active = well fitted cell-killing curve with a large enough effect; inconclusive = small, poorly fitted or top-dose-only effect, or effect the other way; inactive = no such curve, though single readings can be large or run the other way.

A short description of assay [1]: Quantitative High-Throughput drug screen in 47 multiple myeloma cell lines against the NCATS MIPE library collection: SKMM1_PLB cell viability assay (AID 1919863). Also: nearly all actives have a fitted effect of over 35% in size. The conditions noted are these: SKMM1 myeloma viability, CellTiter-Glo ATP, 48 h; viability: hits give low values. In short, it runs like this:
(§1)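 Cells were exposed to library compounds for 48 hours, after which ATP was measured by CellTiter-Glo. Signal was taken as median relative luminescence units.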
In general terms: Cellular ATP, detected with luciferase, serves as a proxy for viable cell number.

The nature of assay [2]: Quantitative High-Throughput drug screen in 47 multiple myeloma cell lines against the NCATS MIPE library collection: U266_ATCC cell viability assay (AID 1919864). Also: nearly all actives have a fitted effect of over 35% in size.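 As to viability (% of DMSO control): 0% = media-only wells without cells and 100% = DMSO-only wells.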 An outline of the steps: as §1
The nature of assay [3]: Quantitative High-Throughput drug screen in 47 multiple myeloma cell lines against the NCATS MIPE library collection: XG6_PLB cell viability assay (AID 1919865). Also: nearly all actives have a fitted effect of over 40% in size. An outline of the steps: as §1
A short description of assay [4]: Quantitative High-Throughput drug screen in 47 multiple myeloma cell lines against the NCATS MIPE library collection: XG1_PLB cell viability assay (AID 1919866). Also: nearly all actives have a fitted effect of over 35% in size. In short, it runs like this:
as §1

A short description of assay [5]: Quantitative High-Throughput drug screen in 47 multiple myeloma cell lines against the NCATS MIPE library collection: UTMC2_PLB cell viability assay (AID 1919868). Also: nearly all actives have a fitted effect of over 55% in size.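 As to viability (% of DMSO control): 100% = DMSO-only wells and 0% = media-only wells without cells.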 The conditions noted are these: CellTiter-Glo ATP luminescence, 48 h; viability (% of DMSO control): at 45.8 µM (top of the series). In short, it runs like this:
as §1

Assay [6] is described as follows: Quantitative High-Throughput drug screen in 47 multiple myeloma cell lines against the NCATS MIPE library collection: PCM6_Riken cell viability assay (AID 1919870). Also: nearly all actives have a fitted effect of over 30% in size. In short, it runs like this: as §1
Assay [7] is described as follows: Quantitative High-Throughput drug screen in 47 multiple myeloma cell lines against the NCATS MIPE library collection: RPMI8226_ATCC cell viability assay (AID 1919871). Also: nearly all actives have a fitted effect of over 30% in size. In short, it runs like this: as §1
Assay [8] in a line: Quantitative High-Throughput drug screen in 47 multiple myeloma cell lines against the NCATS MIPE library collection: OPM2_DSMZ cell viability assay (AID 1919872). Also: nearly all actives have a fitted effect of over 30% in size. An outline of the steps: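 qHTS of the MIPE 4.0 collection: 500 myeloma cells/well, 48 h drug exposure at 37C in 5% CO2, then CellTiter-Glo for 5 min at room temperature before luminescence reading.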
The nature of assay [9]: Quantitative High-Throughput drug screen in 47 multiple myeloma cell lines against the NCATS MIPE library collection: KMS11_JCRBsus cell viability assay (AID 1919873). Also: nearly all actives have a fitted effect of over 50% in size. In short, it runs like this:
as §1

Assay [10] can be described thus: Quantitative High-Throughput drug screen in 47 multiple myeloma cell lines against the NCATS MIPE library collection: VP6_DJ cell viability assay (AID 1919867). Also: nearly all actives have a fitted effect of over 40% in size. In short, it runs like this: as §1
The nature of assay [11]: Quantitative High-Throughput drug screen in 47 multiple myeloma cell lines against the NCATS MIPE library collection: PE2_PLB cell viability assay (AID 1919869). Also: nearly all actives have a fitted effect of over 35% in size. In short, it runs like this: as §1
Assay [12] can be described thus: Quantitative High-Throughput drug screen in 47 multiple myeloma cell lines against the NCATS MIPE library collection: KMS28BM_JCRB cell viability assay (AID 1919874). Also: nearly all actives have a fitted effect of over 35% in size. An outline of the steps: as §1
Potency is read from the fitted curve at half-maximal effect.

Regarding `CC(C)(C)COc1ccc(-n2cc(C(=O)O)cn2)cc1C#N`, the viability in assay [1] is 120%. Also, the Potency entry in assay [2], in assay [3], in assay [4], in assay [5], in assay [6] and in assay [7] was “inactive” in each case. For the same compound, the Potency entry in assay [8] and in assay [9] was “inactive” in each case.

With `N[C@H](CSC(c1ccccc1)(c1ccccc1)c1ccccc1)C(=O)O`, the Potency is 10.5 µM (active) in assay [1]; 6.62 µM (active) in assay [3]; 10.5 µM (active) in assay [10]; 9.35 µM (active) in assay [5]; 20.9 µM (active) in assay [8]; 4.18 µM (active) in assay [9]. For the same compound, the Potency entry in assay [2] is “inactive”.

`O=C(CCN1CCN(C(=O)OCc2cc(Cl)cc(Cl)c2)CC1)c1ccc2[nH]c(=O)oc2c1`: in [1], the viability is 136%. Further, the Potency entry in assay [2], in [3], in assay [10], in [11], in assay [6] and in assay [7] was “inactive” in each case. The Potency result in assay [9] and in assay [12] was “inactive” in each case.

As to `O=C1C(Cl)=C(NCCN2CCOCC2)C(=O)c2ncccc21`, the Potency is 4.18 µM (active) in assay [1]; 5.9 µM (active) in [2]; 7.43 µM (active) in [3]; 6.62 µM (active) in assay [4]; 7.43 µM (active) in assay [10]; 8.33 µM (active) in [5]. Moreover, the Potency in assay [11] is 2.35 µM (active); in assay [6], 8.33 µM (active); in assay [7], 9.35 µM (active); in assay [8] it was 7.43 µM (active); in assay [9] it was 1.87 µM (active); in [12], 3.32 µM (active).

Regarding `CCc1ccc(OCc2ccccc2C(=O)Nc2ccc3nc(C)cc(N)c3c2)cc1`, the Potency in assay [1] is 6.62 µM (active); in assay [2] it was 5.9 µM (active); in assay [3], 1.05 µM (active); in assay [4], 1.48 µM (active); in assay [10], 1.32 µM (active); in [5] it was 3.32 µM (active). Moreover, the Potency in assay [11] is 2.35 µM (active); in [6], 1.18 µM (active); in assay [7] it was 6.62 µM (active); in assay [8] it was 9.35 µM (active); in [9], 1.48 µM (active); in assay [12], 1.18 µM (active).

As for `Oc1ccc(C2CCN(c3ccnc4ccccc34)CC2)cc1O`, in assay [1], the viability is 103%. The Potency in assay [2] is 3.32 µM (active); in [3] it was 6.62 µM (active); in [10], 14.8 µM (active); in assay [11], 16.6 µM (active); in assay [6], 13.2 µM (active); in [7], 16.6 µM (active). Further, the Potency in [9] is 18.7 µM (active); in assay [12] it was 4.69 µM (active).

Take `CC(C(=O)O)c1ccc(-c2ccccc2)c(F)c1` (stereo not given): in assay [1], the viability is 102%. Further, the Potency in assay [2] is 20.9 µM (active); in [3], 20.9 µM (active); in assay [4], 9.35 µM (active); in assay [10], 13.2 µM (active); in assay [6] it was 14.8 µM (active); in assay [12] it was 14.8 µM (active). In addition, the Potency entry in [7] and in assay [8] was “inactive” throughout.

Take `CC(C)OC(=O)CCCC=CC[C@@H]1[C@H](C=C[C@@H](O)COc2cccc(C(F)(F)F)c2)[C@H](O)C[C@@H]1O`: the Potency was 20.9 µM (active) in assay [1]; 20.9 µM (active) in assay [2]; 16.6 µM (active) in [3]; 18.7 µM (active) in assay [4]; 16.6 µM (active) in assay [5]; 16.6 µM (active) in [11]. Further, the Potency in [6] was 20.9 µM (active); in assay [7], 10.5 µM (active); in assay [8] it was 23.5 µM (active); in assay [9] it was 16.6 µM (active); in assay [12], 18.7 µM (active).

Take `COc1cc2ncnc(Nc3ccc(F)c(Cl)c3)c2cc1OCCCN1CCOCC1`: the Potency was 67.9 µM (active) in assay [1]; 30.3 µM (active) in assay [2]; 0.0762 µM (active) in [3]; 6.79 µM (active) in [10]; 17.1 µM (active) in assay [5]; 13.6 µM (active) in assay [11]. For the same compound, the Potency in assay [6] is 6.05 µM (active); in assay [7], 42.9 µM (active); in assay [8], 54 µM (active); in assay [9], 21.5 µM (active).

With `CC(=Cc1ccccc1)C=C1SC(=S)N(CC(=O)O)C1=O`, the viability in assay [1] is 123%. The Potency result in [2], in assay [3], in [4], in assay [10], in assay [11] and in [6] was “inactive” each time. Moreover, the Potency result in [7], in assay [8], in assay [9] and in assay [12] was “inactive” throughout.

Consider `CC(C)=CC[C@@H](O)C1=CC(=O)c2c(O)ccc(O)c2C1=O`, for which the Potency in assay [1] is 1.05 µM (active); in assay [2] it was 0.469 µM (active); in assay [3] it was 0.469 µM (active); in assay [4] it was 0.418 µM (active); in assay [5] it was 13.2 µM (active); in assay [11], 0.264 µM (active). In addition, the Potency in assay [7] was 1.87 µM (active); in assay [8], 1.32 µM (active); in assay [9] it was 1.18 µM (active); in assay [12], 0.833 µM (active).

As for `CNC1CCC(N(Cc2cccc(-c3ccncc3)c2)C(=O)c2sc3c(F)ccc(F)c3c2Cl)CC1` (stereo not given), the Potency in assay [1] is 18.7 µM (active); in assay [2], 18.7 µM (active); in assay [3], 14.8 µM (active); in [4] it was 18.7 µM (active); in [5] it was 20.9 µM (active); in assay [11], 10.5 µM (active). Further, the Potency in assay [6] is 14.8 µM (active); in [7], 18.7 µM (active); in [9] it was 9.35 µM (active); in assay [12], 26.4 µM (active).

On to `c1ccc2c(Cc3c[nH]c4ccccc34)c[nH]c2c1`, for which the Potency in assay [1] is 18.7 µM (active); in assay [2], 2.96 µM (active); in assay [3], 0.662 µM (active); in assay [4], 1.18 µM (active); in assay [10], 4.18 µM (active); in assay [11], 2.96 µM (active). Besides, the Potency is 4.69 µM (active) in assay [6], 26.4 µM (active) in assay [8], 23.5 µM (active) in assay [9] and 18.7 µM (active) in assay [12]. Moreover, the Potency entry in assay [5] was “inactive”.

Broadly, the viability is a read-out of living cells in per cent, often relative to untreated cells.
